# Laboratory results from ChEMBL document CHEMBL3988442, “University of Dundee, Small-Polar-MMV Screening Library” (2021).
# Among all 69,000 compounds or so, about 1,000 (1.4%) showed an effect of 50% or more. The full list was thinned out, with strong results kept by preference.
# Tested on: Leishmania donovani
# Test: Leishmania intramacrophage assay
# Assay type: functional, organism-based
# Set-up: scale not given: in the data most compounds retested in dose-response had high values
smiles,measurement,setting,value
CS(=O)(=O)CCNC(=O)N1CC2(CCCC2)c2ccccc21,Percent Effect,"30.3 µM, […]",0.5956%
COc1cc2nc(NCc3scnc3C)nc(N)c2cc1OC,Percent Effect,"30.3 µM, […]",62.63%
Nc1cc(N2CCCC(COc3ccc(F)cc3)C2)ncn1 (centres undefined),Percent Effect,"30.3 µM, […]",1.04%
COc1cccc(Nc2nc(C3CCNCC3)c3ccccn23)c1.Cl,Percent Effect,"30.3 µM, […]",-2.973%
Cc1c(C(=O)O)cnn1-c1ccc(-c2nc(C3CC3)no2)cn1,Percent Effect,"30.3 µM, […]",11.33%
CC(C)Cc1cc(NC(=O)c2cc(Cl)c[nH]2)n(C)n1,Percent Effect,30 µM,-56.19%
CC(=O)c1ccc(N2CCCC(CO)(Cc3ccccc3F)C2)nc1 (centres undefined),Percent Effect,"30.3 µM, […]",13.31%
Nc1cc(N2CCCC(CO)(Cc3ccccc3F)C2)nc(N)n1 (centres undefined),Percent Effect,"30.3 µM, […]",94.26%
N#Cc1cccc(N2CCCC(CO)(Cc3ccccc3F)C2)n1 (centres undefined),Percent Effect,"30.3 µM, […]",29.41%
COc1cc(N2CCCC(CO)(Cc3ccccc3F)C2)ncn1 (centres undefined),Percent Effect,"30.3 µM, […]",63.9%
OCC1(Cc2ccccc2F)CCCN(c2ccc3ccccc3n2)C1 (centres undefined),Percent Effect,"30.3 µM, […]",23.98%
N#Cc1cccnc1N1CCCC(CO)(Cc2ccccc2F)C1 (centres undefined),Percent Effect,"30.3 µM, […]",2.884%
CC(C)(C)c1cn2nc(N3CCC[C@@H]3CO)sc2n1,Percent Effect,"30 µM, 30.03 µM",20.83%
CN(C)C(=O)N1CCN(C(=O)c2ccc(Cl)c(Cl)c2)C(C)(C)C1,Percent Effect,"30.3 µM, […]",36.34%
CCc1nc(N2CCN(CCOC)CC2)c2cnn(C)c2n1,Percent Effect,"30.3 µM, […]",9.143%
CCNC(=O)CN(CC)C(=O)Cc1csc(C(C)C)n1,Percent Effect,"30.3 µM, […]",17.83%
Cc1ncccc1CNCC1COC2(CCCCC2)O1 (centres undefined),Percent Effect,"30.3 µM, […]",19.04%
Cc1nc(NCCCn2cccn2)c2c(n1)c(C)nn2C,Percent Effect,"30.3 µM, […]",-31.03%
O=C(CNC(=O)c1cnc2ccccc2c1O)NCCCn1ccnc1,Percent Effect,"30.3 µM, […]",15.36%
CN(CCO)C[C@@H]1CN(C(=O)c2c(F)cccc2Cl)C[C@@H]1CO,Percent Effect,"30 µM, 30.03 µM",27.13%
CN(CCO)C[C@@H]1CN(Cc2ccccc2C#N)C[C@@H]1CO,Percent Effect,"30.3 µM, […]",12.29%
Cc1ccccc1CN1C[C@@H](CN(C)CCO)[C@@H](CO)C1,Percent Effect,"30.3 µM, […]",5.953%
Cc1cc(F)ccc1N1CCC(N2C[C@@H](CN(C)C)[C@@H](CO)C2)CC1,Percent Effect,"30.3 µM, […]",95.44%
CN(CCO)C[C@@H]1CN(Cc2ccccc2-c2ccccc2)C[C@@H]1CO,Percent Effect,"30.3 µM, […]",83.9%
CN(C)C[C@@H]1CN(C(=O)Cc2ccccc2)C[C@@H]1CO,Percent Effect,"30.3 µM, […]",22.9%
CN(C)C[C@@H]1CN(C(=O)c2cc(F)ccc2F)C[C@@H]1CO,Percent Effect,"30.3 µM, […]",22.29%
CN1CCN(C[C@@H]2CN(C3Cc4ccccc4C3)C[C@@H]2CO)CC1,Percent Effect,"30.3 µM, […]",4.168%
Cc1cc(F)ccc1N1CCC(N2C[C@@H](C)[C@@](C)(O)C2)CC1,Percent Effect,"30.3 µM, […]",44.3%
CN(C)C[C@@H]1CN(C2CCN(c3ccccc3Cl)CC2)C[C@@H]1CO,Percent Effect,"30.3 µM, […]",52.98%
CN(CCO)C[C@@H]1CN(C2CCN(c3ccccc3Cl)CC2)C[C@@H]1CO,Percent Effect,"30.3 µM, […]",89.6%
CN(CCO)C[C@@H]1CN(C(=O)Cc2ccc3ccccc3c2)C[C@@H]1CO,Percent Effect,"30.3 µM, […]",-1.562%
O=C(NCCSCc1ccco1)c1ccc(N2CCOCC2)cc1,Percent Effect,"30.3 µM, […]",-4.352%
CCc1nnc2n1CCN(C(=O)c1nc(-c3ccco3)sc1C)C2,Percent Effect,30 µM,1.353%
O=C(O)C(F)(F)F.O=C(c1ccoc1)N1C[C@@H]2OCCN(c3ncccn3)[C@@H]2C1,Percent Effect,"30.3 µM, […]",10.14%
CCc1nccn1-c1nccnc1C1CCCN(C(=O)COC)C1 (centres undefined),Percent Effect,"30.3 µM, […]",11.67%
Cc1cc(=O)[nH]c(NCCNC(=O)C(c2ccc(F)cc2)N(C)C)n1 (centres undefined),Percent Effect,"30 µM, 30.03 µM",-13%
OCC1(NCc2cnc(-c3cccs3)s2)CCOCC1,Percent Effect,"30.3 µM, […]",16.11%
O=C(C1CC=CC1)N1CCC2(CCC(=O)N2Cc2cccc(F)c2)CC1,Percent Effect,"30.3 µM, […]",15.71%
CCOc1ccc(Cl)c(C(=O)NC(Cc2ccccc2)C(N)=O)n1 (centres undefined),Percent Effect,"30.3 µM, […]",6.553%
CN(C)S(=O)(=O)CCCOc1cccc(-n2ccnc2)c1,Percent Effect,"30.3 µM, […]",-0.5544%
CN(C)C[C@@H]1CN(C2CCN(c3ccc(Cl)cc3)CC2)C[C@@H]1CO,Percent Effect,"30.3 µM, […]",93.76%
CNC(=O)CN(C)C1CCN(c2ccc(Cl)cc2)CC1,Percent Effect,"30.3 µM, […]",24.19%
Cc1ccc(N2CCC(N3C[C@@H](CN(C)C)[C@@H](CO)C3)CC2)cc1,Percent Effect,"30.3 µM, […]",38.77%
OC(COCc1cccs1)Cn1cc(Cl)cn1 (centres undefined),Percent Effect,"30.3 µM, […]",11.71%
CCC1CN(C(=O)c2csc3nc(-c4ccc(Cl)cc4)cn23)CCN1 (centres undefined),Percent Effect,"30.3 µM, […]",94.25%
O=C(c1csc2nc(-c3ccc(Cl)cc3)cn12)N1CCCC(CO)C1 (centres undefined),Percent Effect,"30.3 µM, […]",-3.231%
CC(C)N1CCN(C(=O)c2csc3nc(-c4ccc(Cl)cc4)cn23)CC1,Percent Effect,"30.3 µM, […]",11.51%
CN(CC1CCOCC1)C(=O)NCCCN1CCCCC1,Percent Effect,"30.3 µM, […]",19.46%
O=C(c1ccncc1)N1CCC(c2nc(O)cc(-c3cccnc3)n2)C1 (centres undefined),Percent Effect,"30 µM, 30.03 µM",-2.25%
Cc1cc2occ(CC(=O)N3CCC4(CCCN(C)C4=O)C3)c2cc1Cl (centres undefined),Percent Effect,"30.3 µM, […]",10.63%
Cc1cc2occ(CC(=O)N3CCC(O)(CN(C)C)C3)c2cc1Cl (centres undefined),Percent Effect,"30.3 µM, […]",50.58%
CN(C)CC1(O)CCN(C(=O)Cc2ccc(Cl)c(Cl)c2)C1 (centres undefined),Percent Effect,"30.3 µM, […]",1.329%
O=C(O)[C@@H]1CCN(C(=O)Cc2ccccn2)[C@@H]1c1ccc(F)cc1,Percent Effect,"30.3 µM, […]",8.228%
CCO[C@H]1C[C@@H](O)C12CCN(C(=O)CC(F)(F)F)CC2,Percent Effect,"30.3 µM, […]",-0.6132%
